Assay outcomes as filed in PubChem.
Most compounds without a hit are left out; they make up all but 4.7% or so of the library.
D1 agonist = agonists of human D1 dopamine receptor; 360,000 compounds, 1% hits; AID 504660; HEK293 T-REx D1 cells, calcium flux, agonist mode; P21728; activation, % at 2 µM; further: 0% is about no effect
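Agonism was scored from calcium flux recorded over 180 s (1 read/s) after pintool compound addition, following a 10-cycle baseline. Cells were inducible force-coupled HEK293 TREx D1, plated overnight at 30 C and loaded with no-wash calcium dye.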
D1 antagonist = antagonists of human D1 dopamine receptor. P21728. HEK293 TREx D1 cells, calcium flux, dopamine EC80; stronger effect = lower value. activity change, negative = inhibition, % at 10 µM. 360,000 compounds, 3.2% hits. AID 504652; in the data active means activity change below about -30%; further: on the % scale 0 is the no-effect control and ±100 the full control effect
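Calcium flux readout: force-coupled, inducible Hek293 Trex D1 line, cells induced overnight at 30 C with tetracycline, dye-loaded 30–90 min at RT. Antagonism scored against EC80 dopamine challenge given 180 s after compound.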
D1 PAM = potentiators of human D1 dopamine receptor; potentiation, % at 10 µM; AID 504651; HEK293 TREx D1 cells, calcium flux, dopamine EC20 potentiation; 360,000 compounds, 0.036% hits; P21728; in the data active means potentiation above about 30%; further: 0% is about no effect
TRHR ag = activates the human TRH receptor | P34981 | TRHR cells, calcium flux fluo-8, FDSS agonist mode | activation, % at 2 µM | 360,000 compounds, 0.18% hits | AID 493084; further: 0% is about no effect
Target sequence (P34981 whole entry, looked up): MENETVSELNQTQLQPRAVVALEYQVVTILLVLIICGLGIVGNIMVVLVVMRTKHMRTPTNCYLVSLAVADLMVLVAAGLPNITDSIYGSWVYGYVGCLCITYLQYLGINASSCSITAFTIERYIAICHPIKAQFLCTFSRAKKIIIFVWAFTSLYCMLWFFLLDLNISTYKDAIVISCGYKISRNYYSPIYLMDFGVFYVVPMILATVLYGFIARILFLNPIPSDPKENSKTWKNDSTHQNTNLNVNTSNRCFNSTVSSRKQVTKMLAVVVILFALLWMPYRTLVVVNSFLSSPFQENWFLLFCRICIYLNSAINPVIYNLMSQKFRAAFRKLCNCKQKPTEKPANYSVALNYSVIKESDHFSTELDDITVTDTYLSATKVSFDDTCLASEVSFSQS
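TRHR-expressing cells, plated overnight in medium with 10% serum, were loaded with fluo-8 calcium dye at room temperature. After a 10 s baseline, library compound was pin-added and calcium release was recorded kinetically (ex 480/em 530) as agonist response.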
TRHR enhancer = allosterically enhances the human TRH receptor; AID 493056; TRHR cells, fluo-8 calcium fluorescence, EC20 TRH enhancement; P34981; 360,000 compounds, 0.66% hits; enhancement, % at 2 µM; in the data active means enhancement above about 30%; further: 0% is about no effect
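Enhancer read-out: after compound pinning and an initial kinetic agonist-mode read, an EC20 of TRH (10 nM final) was injected and fluo-8 calcium signal (Ex 480/Em 530) followed at 1 s/cycle for 100 cycles in TRHR-expressing cells.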
Active calls of the source: *; / = no result shown. Unless noted, no stated cut-off is given here; in the data, active means activation above about 30%; inactive means the rest.

SMILES | D1 agonist | D1 antagonist | D1 PAM | TRHR ag | TRHR enhancer
CCC(C)c1ccccc1OCCCNC1CCCC1 (stereo not given) | 39* | -34* | 2 | 3 | 2
O=C(Cn1c(=O)n(Cc2ccco2)c(=O)c2sc3ccccc3c21)Nc1ccc(F)cc1F | 6 | -5 | -2 | 0 | 0
COC(=O)/C=c1/s/c(=C(\C#N)C(=O)NCc2ccco2)n(-c2ccccc2)c1=O | 1 | -33* | -2 | 1 | -2
COc1cc(CN2CCNC(=O)C2CC(=O)NC2CCCCC2)cc(OC)c1 (stereo not given) | 5 | 12 | 1 | 0 | 19
COc1ccc(-c2nc(CN3CCC(C(=O)NCCCOC(C)C)CC3)c(C)o2)cc1OC | 0 | 3 | -3 | 0 | 1
CCN(c1ccccc1)S(=O)(=O)c1ccc(Cl)c(C(=O)N(CC2CCCO2)C2CCS(=O)(=O)C2)c1 (stereo not given) | 6 | -36* | -3 | -1 | -7
CCOc1ccc(CCNC(=O)c2cn(-c3cccc(OC)c3)c(=O)c3ccccc23)cc1 | 1 | -42* | -3 | 0 | 10
CC(=O)n1c(-c2ccccc2)c(CO)c2ccccc21 | -1 | -1 | -7 | -1 | -2
COc1cc(NC(=O)CN(C)S(=O)(=O)c2ccc3[nH]c4c(c3c2)CCCC4)cc(OC)c1OC | 0 | -3 | 4 | -1 | -1
CCOc1ccc(Br)cc1CNCCSc1nnnn1-c1ccccc1 | 106* | -38* | 1 | 7 | -14
O=C(CCCN1C(=O)c2ccccc2C1=O)Oc1ccc(F)cc1 | 0 | -32* | -6 | 0 | 1
COc1cccc(/C=N/n2c(SC)nnc2-c2ccccc2)c1O | 30* | -1 | -2 | 5 | 5
O=C(O)CC/C(=N/NC(=O)CNC(=O)C(c1ccccc1)c1ccccc1)c1ccccc1 | 4 | -34* | -10 | -1 | -3
O=C(c1cc2cc(Cl)ccc2[nH]1)N1CCc2ccccc2C1 | 6 | -57* | -8 | 0 | 6
O=C(Nc1ccc(F)cc1)Nc1cc(OCC(F)(F)F)cc(OCC(F)(F)F)c1 | 10 | 4 | -14 | 2 | -8
CCOc1ccc(-n2nnnc2SCC(=O)NNC(=O)c2ccco2)cc1 | 2 | -38* | 8 | -1 | 0
COc1ccc(C(=O)O)cc1NC(=S)NC(=O)/C=C/c1ccc(C(C)C)cc1 | 0 | 7 | -7 | -1 | 32*
Cc1ccc(NC(=O)N2CCC(CN3CCC(C)CC3)CC2)cc1F | 2 | -3 | 2 | 0 | 6
CN(CC(=O)Nc1ccc(F)cc1)C(=O)CSc1nc2ncc(Cl)cc2[nH]1 | -2 | 3 | 10 | 0 | -1
COc1ccc(C2NC(=O)N(C)C3=C2C(=O)N(c2cccc(C(=O)O)c2)C3)cc1 (stereo not given) | -1 | 3 | -3 | 4 | 3
O=c1[nH]c(-[n+]2ccccc2)c(/C=N/NC([S-])=Nc2ccccc2)s1 | 174* | -3 | -1 | 56* | 3
COc1ccc(N2CCN(C(=O)c3cnc(SC)nc3C)CC2)cc1 | 0 | -63* | -1 | 0 | -1
N#C/C(=C/c1ccc(O)cc1)C(=O)NCc1ccc(Cl)cc1 | 34* | 5 | -5 | 2 | 13
Cc1cc(NC(=O)c2c(-c3c(Cl)cccc3Cl)noc2C)n(C)n1 | 3 | -50* | -11 | 0 | 13
C#CCOCCOCCOCCNc1nc(N2CCN(C(=O)CCCCCCCCCCNC(=O)Cn3cc(CCCCCN)nn3)CC2)nc(N2CCN(C(=O)CCCCCCCCCCNC(=O)[C@H](CO)n3cc(CCCCCN)nn3)CC2)n1 | 85* | 66 | 14 | 13 | -2
SMILES | D1 agonist | D1 antagonist | D1 PAM | TRHR ag | TRHR enhancer
O=C(CCCCCn1c(=O)c2sccc2n(CC(=O)Nc2cc(C(F)(F)F)ccc2Cl)c1=O)NCc1ccccc1Cl | 4 | -3 | 1 | 1 | 0
O=C(NCCc1ccccc1)c1cc(-c2cccc(Cl)c2)on1 | -1 | 5 | 1 | 2 | 20
COc1cc2ccccc2cc1C(=O)Nc1ccc(N2CCN(C(=O)C(C)C)CC2)cc1 | 12 | -29 | -2 | 1 | 4
O=c1c2cccc3c(N4CCOCC4)ccc(c32)c2nc3ccccc3n12 | 72* | -18 | 1 | 51* | 3
CCn1cc(C(=O)O)c(=O)c2cc(F)c(N3CCN(C)CC3)cc21 | 1 | -6 | -4 | 0 | 10
Cc1ccc(Cl)cc1N1CCN(C(=O)Cn2cnc3sc(C)c(S(=O)(=O)N4CCC(C)CC4)c3c2=O)CC1 | 6 | -29 | 0 | 0 | 6
CN(C)c1ccc(NC(=O)Nc2ccc3snnc3c2)cc1 | 16 | -48* | -7 | 1 | -8
